NR3A LBD binder = modulators (binders) of human NR3A ligand-binding domain. NR3A LBD differential scanning fluorimetry, Tm shift; 0% = protein alone, 100% = glycine-bound protein. Tm shift relative to glycine control, % at 25 µM. 340,000 tested, 2.5% active. AID 1259313;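 active = melting temperature shift of at least 10% of the positive control shift, at one fixed dose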
CSC inhib = cancer stem cell inhibition; inhibition, % at 7.5 µM; AID 2717; cancer stem cell-like cells viability, luminescence; 300,000 tested, 1.1% active; in the data active = inhibition above about 75%; tested in HMLE shEcad cells
MPTP inh = permeability transition pore inhibition; 360,000 tested, 1.4% active; isolated mouse mitochondria, Ca2+ swelling absorbance, 30 min; inhibition, % at 10 µM;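 active = inhibition of 50% or more, scaled per plate between neutral and stimulator controls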;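 note: 0% = DMSO wells given calcium and 100% = 1 mM EGTA wells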
SKKanGAS inh = SKKanGAS growth inhibition; S. pyogenes SKKanGAS, kanamycin growth, BacTiter-Glo, 6 h; inhibition, % at 7.5 µM; 300,000 tested, 1.3% active; AID 1662;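 active = mean replicate score, as percent of positive control median, at least 50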;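 note: strain carries kanamycin resistance gene driven by streptokinase promoter and grows in 40 µg/ml kanamycin; loss of luminescence reflects streptokinase promoter inhibition or plain growth inhibition; 0% = median of DMSO wells and 100% = positive control at its reference dose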
Mdm2-MdmX inh = human Mdm2/MdmX binding inhibition; SaOS-2 split-luciferase Mdm2/MdmX complementation, luminescence; O15151+Q00987; 330,000 tested, 3% active; inhibition, % at 8 µM;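 active = inhibition of at least 50% at 8 µM in the primary screen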
Beta apoptosis = beta cell apoptosis inhibition. INS-1E cytokine-induced death, ATP luminescence, 48 h; percent of positive-control rescue, neutral wells zero. AID 435005. protection from apoptosis, % (test concentration not listed). 300,000 tested, 0.8% active;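 active = Every replicate reaches about 75%, or at least half do and their mean reaches it too, limit read from the data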;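 note: 0% = cytokine-treated negative control wells and 100% = positive control rescue; higher means more ATP so stronger rescue from cytokine killing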
Rh123 counter = Rhodamine 123 counter-screen of mitochondrial pore hits | isolated mitochondria, membrane potential, Rhodamine 123 fluorescence | inhibition, % at 10 µM | 5,000 tested, 78% active | shares compounds with MPTP inh; in the data active = inhibition above about 22%;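 note: 0% = DMSO vehicle and 100% = positive control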
MPTP swell DR = MPTP inhibition, dose response swelling confirmation | 780 tested, 58% active | shares compounds with MPTP inh | IC50, µM | AID 651561 | isolated mitochondria swelling, absorbance; in the data active = IC50 below about 20 µM
MPTP cs DR = active in counter-screen for permeability transition pore inhibitors; shares compounds with MPTP inh; isolated mitochondria counterscreen, fluorescence read-out; IC50, µM; 780 tested, 49% active; in the data active = IC50 below about 80 µM
* = called active by the depositor; i = inactive; . = not tested or not shown. Only some compounds are listed: those with a hit (about 6.9% of all), similar ones and a draw of the others.

SMILES	NR3A LBD binder	CSC inhib	MPTP inh	SKKanGAS inh	Mdm2-MdmX inh	Beta apoptosis	Rh123 counter	others
Cc1ccc(-n2[nH]c(C)c(/C=N/Nc3ccc([N+](=O)[O-])cc3[N+](=O)[O-])c2=O)cc1C	19.8*	71.1	114.6*	28.8	23.6	53.6	60.7*
O=C(Nc1ccccc1)Nc1ccc2ccccc2c1	25.8*	8.3	87.0*	-7.6	-57.7	3.0	83.2*
C#CCOc1c(Cl)cc(/C=C2/C(=O)ON=C2C)cc1OC	-0.5	-9.1	-0.9	-0.8	7.7	-2.7	.
O=S(=O)(NCc1ccncc1)c1ccc(Br)s1	-0.6	4.9	62.7*	-6.9	14.1	115.9*	96.5*
O=C(Nc1ccc2c(c1)OCO2)Nc1ccc2c(c1)OCO2	8.9	-0.2	1.6	-0.3	-101.9	-0.7	.
Fc1cc(Br)ccc1NC(=S)Nc1ccccc1	-1.2	1.1	91.7*	-16.9	3.5	.	92.6*
Cc1nc2scc(-c3ccccc3)c2c(=O)o1	-0.3	-11.9	-1.1	-1.7	3.9	-1.6	.
CS(=O)(=O)c1ccc2nc(NC(=O)c3cccc([N+](=O)[O-])c3)sc2c1	6.7	4.2	1.5	13.2	-38.1	.	.
COc1ccc(OC)c(CN2C(=O)c3ccccc3C2c2nnnn2-c2c(C)cccc2C)c1 (centres undefined)	.	.	0.8	.	.	.	.
CN(C)c1ccc(C=c2c3ccccc3n3c2c2c([n+]3C)CCCC2)cc1	-11.2	.	64.8*	.	.	.	76.4*
CCN1CCN(c2cc(SC(C)C)nc(-c3ccc(OC)cc3)n2)CC1	2.2	.	77.6*	3.7	.	.	-15.7	MPTP swell DR=10.4*;MPTP cs DR=62*
Cc1cccc2sc(N(CCCN(C)C)C(=O)c3ccc(C(=O)c4ccccc4)cc3)nc12	0.7	3.0	84.3*	8.3	45.0	7.6	-5.8	MPTP swell DR=11.3*;MPTP cs DR=64.3*
C=C(Br)CN1[C@@H](Cc2ccccc2)[C@H](O)[C@@]23C=C[C@@H](C[C@@H]2S1(=O)=O)O3	-0.4	-5.0	0.4	.	2.0	3.0	.
CCc1cccc2c(C(=O)CN3C(=O)NC4(CCCCC4)C3=O)c[nH]c12	-0.6	55.2	0.1	.	5.7	-17.0	.
CC(C)(CNC(=O)CC1C(=O)NCCN1Cc1cccc(F)c1F)N1CCOCC1 (centres undefined)	-0.2	-10.0	0.5	-1.3	-14.0	-2.1	.
O=C(Nc1cccc(F)c1)c1c(F)c(F)c(F)c(F)c1F	0.4	12.4	65.1*	11.2	11.0	3.1	80.8*
CCCN1CCN(C(=O)Nc2cccc(C(F)(F)F)c2)CC1	-2.6	-2.2	72.3*	2.4	0.8	-12.3	91.5*
CN(C)CC(O)c1ccc(C=Cc2ccc(Cl)cc2)cc1 (centres undefined)	-8.7	.	96.8*	.	.	.	-11.4	MPTP swell DR=17.2*;MPTP cs DR=>80
C/C(CC(=O)Nc1ccc(Cl)c(C(F)(F)F)c1)=N\NC(=O)c1ccccc1O	23.8*	-11.7	98.5*	103.5*	43.8	23.1	69.9*
COc1ccccc1NC(=O)CCCN1C(=O)C2CC=CCC2C1=O (centres undefined)	9.6	-1.3	-1.9	-6.3	-4.1	-0.8	.
COC1(NS(=O)(=O)c2ccc(Br)cc2)C(C)=CC(=O)C=C1C	2.2	-3.9	77.5*	-4.6	6.2	-1.1	3.5	MPTP swell DR=i;MPTP cs DR=>80
CCOC(=O)c1ccc(NC(=S)N2CCSC2c2c(F)cc(F)cc2F)cc1 (centres undefined)	6.9	24.2	17.5	5.1	32.0	-6.2	.
Cc1ccc2[nH]c3c(NCc4ccccc4)ncnc3c2c1	-0.5	37.1	.	4.9	13.1	29.5	.
Cc1cccc(NC(=O)NC(C)CCc2ccccc2)c1 (centres undefined)	-5.4	-8.8	63.6*	-0.1	-16.6	-5.6	73.2*
CCOC(=O)CC1CCCCN1C(=O)c1ccc2nc(CCOC)oc2c1 (centres undefined)	0.1	1.1	0.2	2.0	2.2	-5.1	.
CCSc1nsc(NC(=O)Nc2ccc(F)cc2F)n1	0.3	45.8	71.8*	21.4	-23.6	.	91.0*
CCCCNC(=S)Nc1ccc(-c2nc3ccc(C)cc3s2)cc1	31.2*	5.2	88.1*	-12.5	-243.5	1.1	86.5*
Cc1ccc(NC(=O)c2nc[nH]c2C(=O)N[C@H](C)c2ccccc2)cc1	-0.2	21.8	2.8	.	10.2	-2.6	.
